Reference: PubChem BioAssay AID743380 (National Center for Advancing Translational Sciences (NCATS), 2014)
Active and inactive are the calls of the source. Calls come from the whole dose curve.

These compounds were tested against Phosphatidylinositol 4-phosphate 5-kinase type-1 alpha (Homo sapiens) (UniProt Q99755) (assay: qHTS for Inhibitors of PI5P4K: PI4P5K-alpha 32P-ATP TLC Secondary Assay for Probe SAR). Settings: recombinant PI4P5K-alpha, 32P-ATP TLC phosphorimager.
Description: In addition to finding PI5P, we discovered the type II phosphatidylinositol 5-phosphate 4-kinase (PI5P4K) family (alpha, beta, gamma isoforms) that catalyze the conversion of PI5P to PI(4,5)P2. Alternatively, PI(4,5)P2 can also be synthesized through phosphatidylinositol-4-phosphate (PI4P) by the type I phosphatidylinositol 4-phosphate 5-kinases (PI4P5K). These PI5P4K enzymes therefore represent one way by which cells can regulate endogenous PI5P levels and play important roles in insulin signaling and in stress responses. […] A qHTS PI5P4K-alpha ADP-Glo assay was developed to identify specific modulators of human PI5P4K, phosphatidylinositol-5-phosphate 4-kinase (Type II PIPK). To confirm that the active compounds and their analogs were true and selective inhibitors, a secondary Thin-layer Chromatography (TLC) assays against recombinant PI5P4K-alpha, PI4P5K-alpha or PI5P4K-beta that utilize a radioactively labeled ATP were developed. The data herein is the result of the PI4P5K-alpha TLC assay. […]
The kinase reaction was carried out in a total of 50 microL of kinase buffer (50 mM HEPES pH 7.4 and 10 mM MgCl2) containing 20 microM of the lipids that were suspended by sonication. […] The radiolabeled product, PI(4,5)P2, was quantified with a phosphorimager (Molecular Dynamics, STORM840, GE Healthcare, Waukesha, WI, USA).

Phosphatidylinositol 4-phosphate 5-kinase type-1 alpha (Homo sapiens), sequence (Q99755 whole entry, looked up, canonical isoform): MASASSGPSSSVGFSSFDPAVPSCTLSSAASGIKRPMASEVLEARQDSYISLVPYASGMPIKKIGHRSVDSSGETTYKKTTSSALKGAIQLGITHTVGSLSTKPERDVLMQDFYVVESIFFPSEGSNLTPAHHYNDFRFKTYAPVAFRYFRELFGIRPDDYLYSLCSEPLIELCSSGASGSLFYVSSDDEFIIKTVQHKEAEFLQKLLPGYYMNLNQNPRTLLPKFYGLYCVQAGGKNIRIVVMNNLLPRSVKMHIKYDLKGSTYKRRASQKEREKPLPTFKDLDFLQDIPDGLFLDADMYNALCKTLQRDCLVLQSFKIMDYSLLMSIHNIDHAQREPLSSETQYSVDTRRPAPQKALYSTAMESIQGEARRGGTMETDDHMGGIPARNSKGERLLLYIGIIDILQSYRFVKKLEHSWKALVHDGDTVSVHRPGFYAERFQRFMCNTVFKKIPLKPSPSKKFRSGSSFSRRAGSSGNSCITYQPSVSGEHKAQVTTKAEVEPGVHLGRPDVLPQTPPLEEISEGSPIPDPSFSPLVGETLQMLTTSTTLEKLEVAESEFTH

| Compound | Potency |
| --- | --- |
| O=C1Nc2ccc(C(=O)c3ccco3)cc2/C1=C/c1cc(Cl)c(O)c(Cl)c1 | 498 nM (active) |
